High-throughput results deposited in PubChem BioAssay by National Center for Advancing Translational Sciences (NCATS).
Gal4-VP16 FLuc: Gal4-VP16 reporter inhibition counter-screen | Drosophila S2 Gal4-VP16 UAS-luciferase, luminescence, 20 h | 310,000 compounds, 3.5% hits | Potency, µM (highest dose often 53.6 µM), for the others: at the top dose activity, negative = inhibition, hits mostly inhibitors;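 further: Gal4-VP16 expression switched on by copper sulfate through the metallothionein promoter; nearly all actives have a fitted effect of over 50% in size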
PLK1 PBD inh: blocks phosphopeptide binding to human PLK1 polo-box domain; Potency, µM, for the others: max response, negative = inhibition, most hits filed as inhibitors; AID 720504; 360,000 compounds, 2.8% hits; P53350; Plk1 PBD binding of FITC phosphopeptide, fluorescence polarization; further: series mostly up to about 57 µM; nearly all actives have a fitted effect of over 65% in size
Target sequence (P53350 whole entry, looked up, the tested form may be a part): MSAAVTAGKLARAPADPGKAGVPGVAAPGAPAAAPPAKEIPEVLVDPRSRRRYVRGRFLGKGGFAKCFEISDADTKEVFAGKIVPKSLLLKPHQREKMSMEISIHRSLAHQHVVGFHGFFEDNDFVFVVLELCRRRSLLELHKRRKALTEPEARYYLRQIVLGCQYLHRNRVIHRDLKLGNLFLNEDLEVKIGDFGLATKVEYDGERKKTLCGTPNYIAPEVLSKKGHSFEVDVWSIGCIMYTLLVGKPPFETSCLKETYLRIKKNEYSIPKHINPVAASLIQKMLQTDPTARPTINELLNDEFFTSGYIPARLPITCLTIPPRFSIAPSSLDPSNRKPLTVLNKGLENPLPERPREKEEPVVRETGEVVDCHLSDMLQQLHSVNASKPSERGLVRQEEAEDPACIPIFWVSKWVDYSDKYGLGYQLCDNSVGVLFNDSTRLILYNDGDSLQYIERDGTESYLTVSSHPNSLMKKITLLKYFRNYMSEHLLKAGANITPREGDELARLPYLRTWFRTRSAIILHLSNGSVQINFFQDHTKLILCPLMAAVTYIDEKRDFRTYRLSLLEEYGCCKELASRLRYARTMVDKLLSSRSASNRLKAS
RORg inh: ROR gamma (mouse) transcription inhibition | P51450 | Drosophila S2 Gal4-RORgamma UAS-luciferase reporter, 20 h | Potency, µM (doses to about 53.6 µM), without a hit: top-dose activity change, negative = inhibition, hits mostly inhibitors | 310,000 compounds, 5.4% hits; further: nearly all actives have a fitted effect of over 60% in size
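Luciferase reporter read in Schneider cells carrying Gal4-RORγ (mouse) and UAS-Photinus luciferase; cells given compound 1 h before 700 uM copper sulfate induction, then incubated 20 h at ambient temperature.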
ALDH1A1 block: blocks purified human ALDH1A1 activity. 220,000 compounds, 7.3% hits. AID 1030. Purified ALDH1A1, NADH fluorescence, propionaldehyde substrate. Potency, µM (titrated, usually from 75.3 µM), inactives show top-dose activity, negative = inhibition, usual class: inhibitors; active means well fitted inhibition curve with a large enough effect, not every such curve was filed as active; inconclusive means small, poorly fitted or top-dose-only effect, or another doubt; inactive means no such curve, though single readings can be large or run the other way;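 further: plate controls were no enzyme wells and a reference inhibitor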
Sfp inh: inhibitors of Bacillus subtilis Sfp phosphopantetheinyl transferase | Biochemical Sfp PPTase activity, qHTS | Q9F4F7 | 310,000 compounds, 3.5% hits | Potency, µM, for the others: largest response in the series, negative = inhibition, usual class: inhibitors | AID 1490;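 further: the enzyme is Sfp with the accession as filed and its product quenches rhodamine fluorescence; 0% = enzyme reaction without inhibitor and -100% = no enzyme wells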
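Fluorescence-quenching assay with 15 nM Sfp, 5 uM rhodamine-CoA and 12.5 uM BHQ-2-labelled ybbR peptide in pH 7.6 Hepes/MgCl2 buffer. Enzyme was pre-incubated with compound for 15 min at room temperature. Rate was taken from the 30-min fluorescence change (525/598 nm).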
Numbers without * were called inactive; ? = inconclusive; . = no result given; [ ] = remark or other dose. In the library only some 12% were active in any assay of this set; here they are far more common. Unless noted, the call rests on the fitted dose curve; in most records, active means well fitted curve in the direction sought with a large enough effect; inconclusive means small, poorly fitted or top-dose-only effect, or another doubt; inactive means no such curve, though single readings can be large; an effect the other way counts as inactive or inconclusive. Unless noted, on the % scale 0 is the no-effect control and ±100 the full control effect; potency means the concentration at half of the fitted maximal effect.

SMILES	Gal4-VP16 FLuc	PLK1 PBD inh	RORg inh	ALDH1A1 block	Sfp inh
Cc1[nH]n(-c2ccccc2)c(=O)c1N=Nc1cccc(S(=O)(=O)N2CCOCC2)c1	?	-4%	7.9µM*	-10%	2%
COc1ccc2cc(CN(CCCN3CCOCC3)Cc3nnnn3C3CCCC3)c(=O)[nH]c2c1	-13%	-5%	-10%	?	?
CN(C)c1ccc(C(=S)NC2CCCCC2)cc1	3%	13µM*	8.9µM*	3.5µM*	20µM*
O=C(c1ccco1)N1CCN(c2ncnc3scc(-c4ccccc4)c23)CC1	-17%	-24%	-15%	11µM*	-9%
Cc1ccccc1NC(=O)CN1C(=O)S/C(=C\c2ccc(-c3cc(C(=O)O)ccc3C)o2)C1=O	2%	-20%	-14%	28µM*	35µM*
COc1ccccc1NC(=S)N=Nc1c(O)[nH]c2ccc(Br)cc12	5.6µM*	-1%	2µM*	13%	-16%
O=C(NN=C1CCCC1)c1cc(Br)ccc1O	?	3%	?	.	8%
Cc1cccc(C)c1NC1=NC(=S)N(c2ccccc2)C12CCOC(C)(C)C2 (configuration not stated)	?	3%	4µM*	2%	23%
COc1cc(C2=NOC(C(=O)NCc3ccco3)C2)cc(OC)c1OC (configuration not stated)	-2%	-8%	?	6%	?
O=[N+]([O-])c1ccc2nc(SCc3ccccc3Cl)sc2c1	-3%	-5%	?	?	7%
CC1(C(=O)Nc2nnc(SCc3ccccc3)s2)Cc2ccccc2C(=O)O1 (configuration not stated)	-11%	-8%	10µM*	?	-9%
COc1cccc(-n2c(SCC(=O)Nc3cc(C)on3)nc3c([nH]c4ccccc43)c2=O)c1	-4%	-3%	26%	?	25µM*
CC(=O)N1c2ccc(S(=O)(=O)NCCC(=O)N3CCCC(C)C3)cc2CC1C (configuration not stated)	-4%	24µM*	1%	.	23%
Cc1ccc(C)c(-n2cc(CN3CCNC(=O)CC3)c(-c3ccccc3)n2)c1	0%	-13%	-11%	2%	12%
N[C@@H](CSSC[C@H](N)C(=O)O)C(=O)O	4%	.	2%	.	6%
O=C1C(=C(c2ccccc2)N2CCOCC2)Cc2ccccc21	.	-18%	.	.	.
C(=C/c1nccc2c1[nH]c1ccccc12)/c1ccc2c(c1)OCO2	-24%	2%	0.89µM*	?	-27%
CCOC(=O)C1CCN(c2ncnc3c2cnn3-c2ccccc2)CC1	-10%	0%	-79%	?	20%
O=C(COC(=O)c1ccc2c(c1)C(=O)N(c1cccc3ncccc13)C2=O)c1ccc(Cl)cc1	?	-7%	?	4%	28µM*
Cc1cc(C(=O)NNC(=S)NC2CCCCC2)cs1	?	-2%	3.2µM*	.	13%
Nn1c(SCC(=O)Nc2ccc(N3CCOCC3)cc2)nnc1-c1ccccc1F	.	-21%	.	.	.
COc1ccc(C(=O)NC2CCCCCCC2)cc1OC	.	-17%	.	.	.
Nc1ncc(Br)cc1S(=O)(=O)NCCC(=O)NCCc1ccccc1	9%	-4%	3%	.	16%
CCOc1ccc(NC(=S)NCCCc2ccccc2)cc1	?	-17%	5µM*	-7%	9%
CCn1cc(/C=C(\NC(=O)c2ccc(OC)c(OC)c2)C(=O)N2CCN(C)CC2)c2ccccc21	-17%	27µM*	1%	.	5%
SMILES	Gal4-VP16 FLuc	PLK1 PBD inh	RORg inh	ALDH1A1 block	Sfp inh
O=C(N/N=C/c1cn(-c2ccccc2)nc1-c1ccccc1)c1ccco1	10µM*	-5%	6.3µM*	108%	-3%
COC(=O)N/N=C/c1ccccc1OCc1ccccc1	1%	-3%	?	2%	10%
CC1CCN(c2ccccc2NC(=S)NC(=O)C(C)(C)C)CC1	?	-3%	1.6µM*	1.3µM*	4%
CS(=O)(=O)Nc1cccc(-c2nc(NCc3cccnc3)c3ccccc3n2)c1	2%	.	15%	7%	-12%
CCOC(=O)c1ccc(S(=O)(=O)Nc2cc(C(=O)O)ccc2Cl)cc1	-14%	?	10%	3.2µM*	?
CC1CCN(C(=O)/C(=C\c2cccs2)NC(=O)c2ccccc2)CC1	18µM*	-3%	2.8µM*	?	20%
Cc1cc(C)c2c(=O)n3c(nc2c1)C(Cc1ccc(O)cc1)NC(=O)c1cc2ccccc2cc1-3 (configuration not stated)	.	-1%	.	.	.
O=C(COC(=O)C1CCN(S(=O)(=O)c2cccs2)CC1)Nc1ccc(F)cc1F	-16%	1%	6%	.	14%
O=C(Cn1c2c(sc1=O)C1c3ccccc3OCC1CS2)Nc1ccc(Cl)c(Cl)c1 (configuration not stated)	?	-18%	?	25µM*	8%
CCC(C)(C)n1nnnc1C(c1cc2cc(C)ccc2[nH]c1=O)N1CCCc2ccccc21 (configuration not stated)	16%	-25%	16%	-2%	20µM*
CCCCn1c(N)c(N(CC(C)C)C(=O)COc2cc(C)ccc2Cl)c(=O)[nH]c1=O	.	0%	.	.	.
CCN1/C(=C/C=C/c2oc3ccc(-c4ccccc4)cc3[n+]2CC)Oc2ccc(-c3ccccc3)cc21	0.35µM*	-110%	13µM*	?	11µM*
COc1ccc(C(O)c2ncc(-c3ccc4ccccc4c3)[nH]2)cc1 (configuration not stated)	.	1%	.	.	.
CCN(C(=O)Nc1cccc(Cl)c1)c1ccccc1	13%	8%	-1%	.	9%
CC1(C(=O)Nc2ccc3[nH]ncc3c2)CCN1C(=O)Cc1ccc(-c2ccccc2)cc1 (configuration not stated)	.	-14%	.	.	.
Cc1nc2ccc(C(=O)NCCc3c[nH]c4ccccc34)cn2c1N(C)C(=O)CCc1ccccc1	.	-1%	.	.	.
Cc1cc(C(C)(C)C)cc(CNC2CCCCC2)c1O	.	.	.	17%[13.5 µM]	.
CCOC(=O)c1c(/N=C/N(C)C)sc(/C=N/Nc2ccccc2)c1-c1ccccc1Cl	-9%	-11%	33%	13µM*	20%
CC(=O)N(OCc1ccccc1)[C@@H]1c2cc(C#N)ccc2OC(C)(C)[C@H]1O	1%	.	-23%	2%	17%
Cc1[nH]n(-c2ccccc2)c(=O)c1C=NCCc1ccccc1	6%	-11%	-10%	-6%	12%
O=S(=O)(c1ccc2c(c1)OCCO2)N1CCC(n2cnc3cc(F)ccc32)CC1	3%	-9%	?	?	-8%
COC(=O)c1ccc(COC(=O)c2ccc(SC)cc2OC)cc1	-1%	27µM*	21%	10%	-7%
NNC(=O)c1cncn1-c1ccc(F)cc1	5%	-29%	-19%	-12%	9%
COC(=O)C(CCCCNC(=O)OCc1ccccc1)NC(=O)CN (configuration not stated)	-2%	-4%	-4%	28µM*	11%
CC1=CC(=O)C2=C(C)CC[C@H]3[C@H](C)C(=O)O[C@@H]3C12 (some centres not stated)	-6%	.	10%	.	13%
CC1CN(C(=S)NC(=O)c2cccc([N+](=O)[O-])c2)CC(C)O1 (configuration not stated)	1.3µM*	-8%	0.5µM*	?	12%
COc1ccccc1-c1ccc2ncnc(NCc3ccccc3)c2c1	?	.	?	?	6%
